{"source": "the supplement of paper PMC8728848", "binders": {"B1": {"name": "rCnSL-proA (Clitocybe nebularis) (protein)", "chain": "AAFFSLVVLLALLPFGIHASALPSTELTPRVNPNLPGPNDVFVGFRGTNNIVGAIYEKDGIKDTPLNNGADAEMGPGSYITDGLFTARIFASGSAGNNPGTTATVCKIYASGVQWRGAPKGYIPVAYFGNGPTAEQRRQTYLRTLGLPGTAIRFGNLNTNPGQGPTAPRQMVVPPGPLRSLLKASCFPAADTRLPQTLHYFEKRVDWNIITAADSQTWGH"}}, "assay_in_all_cases": "glycan array binding signal (z-score within array); higher = stronger binding", "conditions_in_all_cases": "glycan notation: IUPAC condensed, linker removed", "key": {"[1]": {"biological_target": "Gal(b1-4)GlcNAc(b1-3)Gal(b1-4)GlcNAc(b1-3)GalNAc", "outline": "(§1)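 From the Consortium for Functional Glycomics database, 3228 arrays were curated, keeping only those whose protein sequence was available. Binding is given as a within-array Z-score averaged across arrays sharing a protein sequence and across linkers. Negative Z-scores can be read as non-binding.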"}, "[2]": {"biological_target": "Gal(b1-4)GlcNAc(b1-3)[Fuc(a1-3)GlcNAc(b1-6)]Gal(b1-4)Glc", "outline": "as §1"}, "[3]": {"biological_target": "Gal(b1-4)GlcNAc6P", "outline": "as §1"}, "[4]": {"biological_target": "Gal6S(b1-4)Glc", "outline": "as §1"}, "[5]": {"biological_target": "GalNAc(a1-3)GalNAc(b1-3)Gal(a1-4)Gal(b1-4)Glc", "outline": "as §1"}, "[6]": {"biological_target": "GalNAc(b1-3)Gal(a1-6)Gal(b1-4)Glc", "outline": "as §1"}, "[7]": {"biological_target": "GalNAc(b1-4)GlcNAc(b1-2)Man(a1-3)[GalNAc(b1-4)GlcNAc(b1-2)Man(a1-6)]Man(b1-4)GlcNAc(b1-4)GlcNAc", "outline": "as §1"}, "[8]": {"biological_target": "GlcNAc(b1-3)Gal(b1-4)GlcNAc(b1-2)Man(a1-3)[GlcNAc(b1-3)Gal(b1-4)GlcNAc(b1-2)Man(a1-6)]Man(b1-4)GlcNAc(b1-4)GlcNAc", "outline": "as §1"}, "[9]": {"biological_target": "GlcNAc(b1-3)Gal(b1-4)GlcNAc(b1-3)Gal(b1-4)GlcNAc(b1-3)Gal(b1-4)GlcNAc(b1-2)Man(a1-3)[GlcNAc(b1-3)Gal(b1-4)GlcNAc(b1-3)Gal(b1-4)GlcNAc(b1-3)Gal(b1-4)GlcNAc(b1-2)Man(a1-6)]Man(b1-4)GlcNAc(b1-4)GlcNAc", "outline": "as §1"}, "[10]": {"biological_target": "GlcNAc(b1-3)Gal(b1-4)GlcNAc(b1-3)Gal(b1-4)GlcNAc(b1-3)Gal(b1-4)GlcNAc(b1-2)Man(a1-3)[GlcNAc(b1-3)Gal(b1-4)GlcNAc(b1-3)Gal(b1-4)GlcNAc(b1-3)Gal(b1-4)GlcNAc(b1-2)Man(a1-6)]Man(b1-4)GlcNAc(b1-4)[Fuc(a1-6)]GlcNAc", "outline": "as §1"}, "[11]": {"biological_target": "GlcNAc(b1-3)[GlcNAc(b1-6)]Gal(b1-4)GlcNAc", "outline": "as §1"}, "[12]": {"biological_target": "GlcNAc(b1-4)GlcNAc(b1-4)GlcNAc", "outline": "as §1"}, "[13]": {"biological_target": "GlcNAc(b1-4)[GlcNAc(b1-6)]GalNAc", "outline": "as §1"}, "[14]": {"biological_target": "GlcNAc(b1-6)Gal(b1-4)GlcNAc", "outline": "as §1"}, "[15]": {"biological_target": "Man(a1-3)[Man(a1-6)]Man(a1-6)[Man(a1-3)]Man(b1-4)GlcNAc(b1-4)GlcNAc", "outline": "as §1"}, "[16]": {"biological_target": "Neu5Ac(a2-3)Gal(b1-3)GalNAc", "outline": "as §1"}, "[17]": {"biological_target": "Neu5Ac(a2-3)Gal(b1-3)GlcNAc(b1-2)Man(a1-3)[Neu5Ac(a2-3)Gal(b1-3)GlcNAc(b1-2)Man(a1-6)]Man(b1-4)GlcNAc(b1-4)GlcNAc", "outline": "as §1"}, "[18]": {"biological_target": "Neu5Ac(a2-3)Gal(b1-3)GlcNAc(b1-6)GalNAc", "outline": "as §1"}, "[19]": {"biological_target": "Neu5Ac(a2-3)Gal(b1-3)[Fuc(a1-4)]GlcNAc(b1-3)Gal(b1-4)[Fuc(a1-3)]GlcNAc", "outline": "as §1"}, "[20]": {"biological_target": "Neu5Ac(a2-3)Gal(b1-4)GlcNAc(b1-3)Gal(b1-4)GlcNAc(b1-3)Gal(b1-4)GlcNAc(b1-2)Man(a1-3)[Neu5Ac(a2-3)Gal(b1-4)GlcNAc(b1-3)Gal(b1-4)GlcNAc(b1-3)Gal(b1-4)GlcNAc(b1-2)Man(a1-6)]GalNAc", "outline": "as §1"}, "[21]": {"biological_target": "Neu5Ac(a2-3)Gal(b1-4)GlcNAc(b1-6)[Neu5Ac(a2-3)Gal(b1-3)]GalNAc", "outline": "as §1"}, "[22]": {"biological_target": "Neu5Ac(a2-3)Gal6S(b1-4)[Fuc(a1-3)]GlcNAc", "outline": "as §1"}, "[23]": {"biological_target": "Neu5Ac(a2-6)Gal(b1-4)Glc", "outline": "as §1"}, "[24]": {"biological_target": "Neu5Ac(a2-6)Gal(b1-4)GlcNAc(b1-2)Man(a1-3)[Man(a1-6)]Man(b1-4)GlcNAc(b1-4)GlcNAc", "outline": "as §1"}, "[25]": {"biological_target": "Neu5Ac(a2-6)Gal(b1-4)GlcNAc(b1-3)Gal(b1-4)GlcNAc", "outline": "as §1"}, "[26]": {"biological_target": "Neu5Ac(a2-6)Gal(b1-4)GlcNAc(b1-6)[Gal(b1-3)]GalNAc", "outline": "as §1"}, "[27]": {"biological_target": "Neu5Ac(a2-8)Neu5Ac(a2-8)Neu5Ac(a2-3)Gal(b1-4)Glc", "outline": "as §1"}, "[28]": {"biological_target": "Neu5Gc(a2-6)Gal(b1-4)GlcNAc", "outline": "as §1"}}, "note": "About 410 targets per protein were measured; listed, in parts, are those with the strongest signals and a random draw of the rest.", "data": [{"binder": "B1", "values": [{"measurement": "glycan array binding signal (z-score)", "setting": "[1]", "value": 1.57}, {"measurement": "glycan array binding signal (z-score)", "setting": "[2]", "value": 0.661}, {"measurement": "glycan array binding signal (z-score)", "setting": "[3]", "value": -1.27}, {"measurement": "glycan array binding signal (z-score)", "setting": "[4]", "value": -0.662}, {"measurement": "glycan array binding signal (z-score)", "setting": "[5]", "value": -0.574}, {"measurement": "glycan array binding signal (z-score)", "setting": "[6]", "value": 0.329}, {"measurement": "glycan array binding signal (z-score)", "setting": "[7]", "value": 3.42}, {"measurement": "glycan array binding signal (z-score)", "setting": "[8]", "value": 0.077}, {"measurement": "glycan array binding signal (z-score)", "setting": "[9]", "value": -0.215}, {"measurement": "glycan array binding signal (z-score)", "setting": "[10]", "value": 0.698}, {"measurement": "glycan array binding signal (z-score)", "setting": "[11]", "value": -0.723}, {"measurement": "glycan array binding signal (z-score)", "setting": "[12]", "value": -0.208}, {"measurement": "glycan array binding signal (z-score)", "setting": "[13]", "value": -0.002}, {"measurement": "glycan array binding signal (z-score)", "setting": "[14]", "value": -0.312}, {"measurement": "glycan array binding signal (z-score)", "setting": "[15]", "value": 0.14}, {"measurement": "glycan array binding signal (z-score)", "setting": "[16]", "value": -0.476}, {"measurement": "glycan array binding signal (z-score)", "setting": "[17]", "value": 5.37}, {"measurement": "glycan array binding signal (z-score)", "setting": "[18]", "value": 0.201}, {"measurement": "glycan array binding signal (z-score)", "setting": "[19]", "value": -0.238}, {"measurement": "glycan array binding signal (z-score)", "setting": "[20]", "value": 4.1}, {"measurement": "glycan array binding signal (z-score)", "setting": "[21]", "value": -0.211}, {"measurement": "glycan array binding signal (z-score)", "setting": "[22]", "value": -0.672}, {"measurement": "glycan array binding signal (z-score)", "setting": "[23]", "value": -0.233}, {"measurement": "glycan array binding signal (z-score)", "setting": "[24]", "value": -0.337}, {"measurement": "glycan array binding signal (z-score)", "setting": "[25]", "value": -0.269}, {"measurement": "glycan array binding signal (z-score)", "setting": "[26]", "value": -0.387}, {"measurement": "glycan array binding signal (z-score)", "setting": "[27]", "value": -0.436}, {"measurement": "glycan array binding signal (z-score)", "setting": "[28]", "value": -0.088}]}]}
